Screen size: about 140,000 compounds; about 680 (0.49%) were called active. Rule as the data show it: active = activation above about 5% (passing the limit was not always enough); inactive = the rest. The sample as a whole holds a higher share of actives than the screen did.

In this test the target is Galanin receptor type 2 (Homo sapiens) (UniProt O43603). The test is described as follows: human galanin receptor 2 activators – cell-based, primary screen (AID 803).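 Also: 0% = vehicle buffer wells and 100% = reference agonist at full effect.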 Conditions: GALR2-expressing cells, agonist activation read-out; stronger effect = higher value; concentration not given here.
Galanin receptor type 2 (Homo sapiens), sequence (O43603 whole entry, looked up): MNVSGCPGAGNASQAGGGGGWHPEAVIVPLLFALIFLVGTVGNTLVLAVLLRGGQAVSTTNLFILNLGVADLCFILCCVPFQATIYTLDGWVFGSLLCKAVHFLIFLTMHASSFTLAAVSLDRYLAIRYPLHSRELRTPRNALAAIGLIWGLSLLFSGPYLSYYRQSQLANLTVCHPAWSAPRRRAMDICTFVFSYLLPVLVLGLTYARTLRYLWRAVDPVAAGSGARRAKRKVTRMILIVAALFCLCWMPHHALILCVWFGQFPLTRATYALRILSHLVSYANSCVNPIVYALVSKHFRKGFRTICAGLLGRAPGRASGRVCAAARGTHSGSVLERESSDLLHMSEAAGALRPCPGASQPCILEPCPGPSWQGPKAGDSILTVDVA
For `COc1c(O)ccc2c1-c1c3c(cc4c1C(C2)N(C)CC4)OCO3` (stereo not given), the activation is -1.66% (inactive).

As for `Cc1cccc(N2C(=O)NC(=O)/C(=C\c3cnn(-c4ccccc4)c3)C2=O)c1`, the activation is 34.2% (active).

For the compound `CN1CCN(C(=S)SCC(=O)Nc2ccc(Cl)cc2C(=O)c2ccccc2)CC1`, the activation was -0.06% (inactive).

As to `Cc1ccc(-n2c(-c3ccc([N+](=O)[O-])cc3)nc3ccccc3c2=O)cc1`, the activation is -0.79% (inactive).

As for `CCOC(=O)c1c(N)n(CCN2CCOCC2)c2nc3ccccc3nc12`, the activation was 1.16% (inactive).

For the compound `CCOC(=O)c1c(N)n(Cc2ccccc2)c2nc3ccccc3nc12`, the activation is -0.61% (inactive).

Take `COc1cc(Cn2c(N)c(C(=O)NCc3ccco3)c3nc4ccccc4nc32)cc(OC)c1OC`: the activation is 25% (active).

On to `CC(=O)c1c(C)n(C(C)C)c2ccc(O)cc12`, for which the activation is 0.6% (inactive).

Regarding `O=C1NC(=O)N(c2ccc(F)cc2)C(=O)/C1=C/c1ccc2c(c1)CCCN2Cc1ccccc1`, the activation is -0.69% (inactive).

Consider `CCOP(=O)(OCC)C(NC(=O)c1ccc(C)cc1)C(Cl)(Cl)Cl` (stereo not given), for which the activation was -0.73% (inactive).
